Many of the other results were omitted from the sample, so hits are more common in it than they were.
nsP2pro primary: Primary qHTS for inhibitors of NSP2Pro chikungunya virus (CHIKV); Potency, µM (titrated, usually from 24.9 µM), for the others: at the top dose activity change, negative = inhibition, actives largely listed as inhibitors; Polyprotein P1234 (Chikungunya virus (strain S27-African prototype)), Q8JUX6; FRET peptide cleavage, nsP2pro, fluorescence 1 h; AID 1964107, 2024; 1.1% of 31,000 active; further: nearly all actives have a fitted effect of over 60% in size
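Enzyme 150 nM, substrate 2.5 uM (both final); Tris-HCl 10 mM pH 8.0 + 0.01% Tween 20; cpd up to 25 uM, 7 pts; 15 min preinc., 1 h RT; fluorescence ex 525/em 598.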
nsP2 cell sec: Secondary cell base assay for inhibitors of NSP2Pro Chikungunya virus (CHIKV). shares compounds with nsP2pro primary. cell-based CHIKV nsP2 protease reporter assay. Potency, µM (titrated, usually from 51.1 µM), inactives show at the highest dose activity change, negative = inhibition, hits mostly inhibitors. 10% of 450 active. AID 1964100, 2024; further: nearly all actives have a fitted effect of over 70% in size
CHIKV NSP2 FL: Selectivity profile for inhibitors of NSP2Pro chikungunya virus (CHIKV): Full length NSP2 enzyme counterscreen (CHIKV-NSP2) | Potency, µM (titrated, usually from 50.7 µM), inactives show top-dose activity change, negative = inhibition, most hits filed as inhibitors | 39% of 410 active | shares compounds with nsP2pro primary | Full-length CHIKV NSP2 protease enzymatic counterscreen; further: nearly all actives have a fitted effect of over 65% in size
Furin counter: Selectivity profile for inhibitors of NSP2Pro chikungunya virus (CHIKV): Human furin counterscreen; Recombinant human furin enzymatic counterscreen, fluorogenic substrate; 6% of 410 active; AID 1964102, 2024; shares compounds with nsP2pro primary; Potency, µM (highest dose often 50.6 µM), for the others: top-dose activity change, negative = inhibition, actives largely listed as inhibitors
NS23 peptide cs: Selectivity profile for inhibitors of NSP2Pro chikungunya virus (CHIKV): Endogenous NS2/3 peptide Counterscreen; 34% of 410 active; Purified CHIKV nsP2 protease, endogenous NS2/3 peptide cleavage; Potency, µM (series often up to 51 µM), for inactives: top-dose activity change, negative = inhibition, actives largely listed as inhibitors; AID 1964103, 2024; shares compounds with nsP2pro primary; further: nearly all actives have a fitted effect of over 55% in size
Papain counter: Selectivity profile for inhibitors of NSP2Pro chikungunya virus (CHIKV): Papain Counterscreen | shares compounds with nsP2pro primary | purified papain protease activity, enzymatic inhibition | Potency, µM (doses to about 51 µM), inactives show at the highest dose activity change, negative = inhibition, most hits filed as inhibitors | 5% of 410 active
Target sequence (P00784 whole entry, looked up): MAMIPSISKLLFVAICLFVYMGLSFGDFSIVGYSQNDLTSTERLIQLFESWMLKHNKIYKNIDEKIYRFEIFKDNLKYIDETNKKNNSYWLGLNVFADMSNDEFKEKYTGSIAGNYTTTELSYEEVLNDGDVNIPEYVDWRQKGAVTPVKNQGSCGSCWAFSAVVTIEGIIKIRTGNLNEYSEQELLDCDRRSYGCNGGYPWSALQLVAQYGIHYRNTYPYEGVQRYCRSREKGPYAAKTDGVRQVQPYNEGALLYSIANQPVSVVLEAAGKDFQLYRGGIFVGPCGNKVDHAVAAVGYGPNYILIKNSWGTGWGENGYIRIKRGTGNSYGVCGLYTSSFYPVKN
nsP2pro conf qHTS: Confirmatory qHTS for inhibitors of NSP2Pro chikungunya virus (CHIKV); shares compounds with nsP2pro primary; AID 1964105, 2024; Potency, µM (doses to about 25.5 µM), without a hit: top-dose activity change, negative = inhibition, usual class: inhibitors; 43% of 410 active; CHIKV nsP2 protease enzymatic activity, qHTS; further: nearly all actives have a fitted effect of over 75% in size
HCV NS3 counter: Selectivity profile for inhibitors of NSP2Pro chikungunya virus (CHIKV): NS34A-HCV Counterscreen | AID 1964106, 2024 | shares compounds with nsP2pro primary | 20% of 410 active | HCV NS3/4A protease biochemical counterscreen | Potency, µM (doses to about 50.9 µM), hits mostly inhibitors; further: nearly all actives have a fitted effect of over 55% in size
* = called active by the depositor; i = inactive; ? = inconclusive; [ ] = remark or other dose. The call rests on the fitted dose curve. On the % scale 0 is the no-effect control and ±100 the full control effect; potency means the concentration at half of the fitted maximal effect.

SMILES	nsP2pro primary	others
Cc1ccc(NS(=O)(=O)c2ccc3[nH]c(=O)oc3c2)c(C)c1	3.7%
O=S(=O)(O)c1ccccc1	-0.8%
O=CCCCC=O	8.3%
COc1ccc(NS(=O)(=O)c2ccc(N)cc2)nn1	-4.1%
O=C(COc1ccccc1[N+](=O)[O-])N1CCN(CCc2ccncc2)CC1	?	nsP2 cell sec=9.3%
O=C(Cn1ncc2c3ccccc3n(Cc3cccc(Cl)c3)c2c1=O)N1CCCCCC1	-16.7%
Oc1ccc(NCc2ccccc2OCc2ccccc2Cl)cc1	0.849µM*	nsP2 cell sec=11.6µM*;CHIKV NSP2 FL=10.3µM*;Furin counter=-9.1%;NS23 peptide cs=16.3µM*;Papain counter=-11.0%;nsP2pro conf qHTS=7.98µM*;HCV NS3 counter=18.3µM*
C=C1[C@@]23C(=O)O[C@H](C)[C@]24O[C@@]2(C(=C)[C@]5(C=CC(=O)OC5(C)C)CC[C@]32C)[C@H](O)[C@@]1(C)OC4=O	125.9%[10 µM]
COC(=O)c1cccc(-n2c(CCC(=O)O)ccc2-c2cccs2)c1	8.91µM*	nsP2 cell sec=2.1%
COC(=O)c1c(NC(=O)/C(C#N)=C/c2ccccc2)sc2c1C(C(=O)OC)CC2 (centres undefined)	0.5%
CC(=O)N1CCN(Cc2ccccc2-c2cccnc2)CC1	-7.4%[39.2 µM]
Cc1ccc(OCC(=O)N2CCN(CCc3ccncc3)CC2)cc1	-27.3%
COc1cc(OC)c(NC(=O)C2CCN(C(=O)c3sc4nc[nH]c(=O)c4c3C)CC2)cc1Cl	-9.8%
COc1ccccc1NC(=O)CCCOc1cc(=O)n(C)c2ccccc12	-12.8%
C/C(=C(\CCOC(=O)c1ccccc1)SS/C(CCOC(=O)c1ccccc1)=C(/C)N(C=O)Cc1cnc(C)nc1N)N(C=O)Cc1cnc(C)nc1N	8.81µM*	nsP2 cell sec=-3.1%;CHIKV NSP2 FL=13µM*;Furin counter=-7.7%;NS23 peptide cs=5.8µM*;Papain counter=-8.9%;nsP2pro conf qHTS=7.98µM*;HCV NS3 counter=5.8µM*
COc1ccc(CNc2nc(-c3ccco3)nn2C(=O)c2ccccc2Cl)cc1	-22.0%
CCOc1ccc(/C=C/C(=O)Nc2sc3c(c2C(=O)OC)C(C(=O)OC)CC3)cc1 (centres undefined)	2.75µM*	nsP2 cell sec=-10.2%;CHIKV NSP2 FL=?;Furin counter=2.0%;NS23 peptide cs=4.72µM*;Papain counter=-1.9%;nsP2pro conf qHTS=3.65µM*;HCV NS3 counter=i
Cc1cc(C)c(NC(=O)CSc2nc(=O)[nH]c3c2CCCC3)c(C)c1	-3.9%
CCCNC(=O)C1CCC(Cn2c(=O)c3sccc3n(Cc3ccccc3C)c2=O)CC1 (centres undefined)	-19.2%
Cc1cccc(C(=O)Nc2ccc(N3CC=C(c4ccccc4C)CC3)c(C(=O)O)c2)c1	9.53µM*	nsP2 cell sec=30.4%;CHIKV NSP2 FL=2.06µM*;Furin counter=?;NS23 peptide cs=7.3µM*;Papain counter=1.4%;nsP2pro conf qHTS=5.04µM*;HCV NS3 counter=1.63µM*
Cc1cccc(NS(=O)(=O)c2ccc3c(c2)CC(C)N3C(=O)C2CCC2)c1C (centres undefined)	-17.6%
O=S(=O)(C1CC1)N1CCn2c(nnc2-c2cncc(Br)c2)C1	-15.6%
N#Cc1ccc(NS(=O)(=O)c2ccc3c(c2)CCC(=O)N3)cc1	-6.1%
C=C1C[C@]23C[C@@]1(O)CC[C@H]2[C@@]12C=C[C@H](O)[C@@](C)(C(=O)O1)[C@H]2[C@@H]3C(=O)O	-11.6%

Screens from PubChem.
